# Assay results published in article PMC7862700, “An all-to-all approach to the identification of sequence-specific readers for epigenetic DNA modifications on cytosine”.
# Tests used:
# Test in all cases: DAPPL (digital affinity profiling via proximity ligation, sequencing); 10 mM Tris-HCl pH 7.5, 50 mM NaCl, 1 mM DTT, 4% glycerol, room temperature, 30 min; GST-TFs on glutathione beads, 16-mer random dsDNA library, 0.1% formaldehyde crosslink after washing; high values mean tight binding
# [1] = target: T1, FEV (Homo sapiens, UniProt Q99581 1-238); conditions: protein: recombinant; tags: N-terminal GST; dsDNA, one strand shown
# T1 sequence: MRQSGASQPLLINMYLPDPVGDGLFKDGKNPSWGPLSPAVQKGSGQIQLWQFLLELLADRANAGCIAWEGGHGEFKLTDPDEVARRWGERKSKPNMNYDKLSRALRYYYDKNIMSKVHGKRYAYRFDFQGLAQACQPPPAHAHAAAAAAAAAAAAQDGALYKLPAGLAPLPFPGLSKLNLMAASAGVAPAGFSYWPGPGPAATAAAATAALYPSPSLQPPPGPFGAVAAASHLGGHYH
# Outline: (§1)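 Pools of DNA-barcoded human transcription factors, expressed in yeast as GST fusions on glutathione beads and combined with a tag-only sample, were incubated with 200 nmole of a 16-mer random double-stranded DNA library. Incubation took 30 min at room temperature in Tris/NaCl/DTT/glycerol buffer and was followed by washing, 0.1% formaldehyde crosslinking, proximity ligation (BsaI/T4 ligase, 1 h, 37 °C), PCR amplification and sequencing on an Illumina NextSeq500. Binding signal is the ratio of a hexamer's read frequency for a factor to its frequency for the tag-only sample.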
# [2] = target: ETV5 (Homo sapiens, UniProt P41161 1-510); conditions: protein: recombinant; tags: N-terminal GST; dsDNA, one strand shown
# Chain of ETV5 (P41161 whole entry): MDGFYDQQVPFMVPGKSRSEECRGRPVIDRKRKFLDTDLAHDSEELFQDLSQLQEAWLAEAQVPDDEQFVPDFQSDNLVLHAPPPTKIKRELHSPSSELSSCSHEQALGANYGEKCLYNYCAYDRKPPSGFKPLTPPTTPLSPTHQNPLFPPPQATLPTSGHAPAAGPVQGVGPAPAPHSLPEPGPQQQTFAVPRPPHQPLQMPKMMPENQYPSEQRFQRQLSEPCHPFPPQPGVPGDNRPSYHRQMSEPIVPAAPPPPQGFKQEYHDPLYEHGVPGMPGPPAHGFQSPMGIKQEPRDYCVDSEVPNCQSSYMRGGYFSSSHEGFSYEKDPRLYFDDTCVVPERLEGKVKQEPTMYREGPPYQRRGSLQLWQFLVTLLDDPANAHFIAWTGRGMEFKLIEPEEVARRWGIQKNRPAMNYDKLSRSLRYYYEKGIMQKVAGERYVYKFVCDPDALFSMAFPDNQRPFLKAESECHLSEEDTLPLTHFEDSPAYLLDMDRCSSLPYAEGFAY
# Outline: as §1
# [3] = target: HSF1 (Homo sapiens, UniProt Q00613 1-529); conditions: protein: recombinant; tags: N-terminal GST; chain copies: 3; dsDNA, one strand shown
# Chain of HSF1 (Q00613 whole entry): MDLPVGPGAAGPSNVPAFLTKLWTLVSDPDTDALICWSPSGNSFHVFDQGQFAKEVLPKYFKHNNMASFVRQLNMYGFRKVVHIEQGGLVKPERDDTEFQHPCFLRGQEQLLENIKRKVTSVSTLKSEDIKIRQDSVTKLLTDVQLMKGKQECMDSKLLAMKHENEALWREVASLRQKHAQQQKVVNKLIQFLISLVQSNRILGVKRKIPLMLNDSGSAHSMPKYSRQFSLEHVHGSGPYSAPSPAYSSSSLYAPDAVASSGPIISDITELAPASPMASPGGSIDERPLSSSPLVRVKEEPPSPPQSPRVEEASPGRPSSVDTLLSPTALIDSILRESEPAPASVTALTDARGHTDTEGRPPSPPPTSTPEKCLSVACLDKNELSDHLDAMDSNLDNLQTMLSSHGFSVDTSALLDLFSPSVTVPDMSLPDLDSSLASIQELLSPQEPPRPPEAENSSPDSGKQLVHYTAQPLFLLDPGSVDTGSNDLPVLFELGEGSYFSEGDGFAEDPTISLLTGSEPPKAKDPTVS
# Outline: as §1
# [4] = target: T2, SPIC (Homo sapiens, UniProt Q8N5J4 1-248); conditions: protein: recombinant; tags: N-terminal GST; dsDNA, one strand shown
# T2 sequence: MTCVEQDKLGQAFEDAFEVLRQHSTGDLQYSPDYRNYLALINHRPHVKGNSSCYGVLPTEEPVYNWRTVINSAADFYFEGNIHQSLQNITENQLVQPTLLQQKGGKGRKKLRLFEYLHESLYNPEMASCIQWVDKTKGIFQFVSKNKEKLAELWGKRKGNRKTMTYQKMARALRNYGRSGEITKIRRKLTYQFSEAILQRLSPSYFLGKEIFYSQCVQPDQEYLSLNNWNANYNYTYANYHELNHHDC
# Outline: as §1
# [5] = target: ELF4 (Homo sapiens, UniProt Q99607 1-663); conditions: protein: recombinant; tags: N-terminal GST; dsDNA, one strand shown
# Chain of ELF4 (Q99607 whole entry): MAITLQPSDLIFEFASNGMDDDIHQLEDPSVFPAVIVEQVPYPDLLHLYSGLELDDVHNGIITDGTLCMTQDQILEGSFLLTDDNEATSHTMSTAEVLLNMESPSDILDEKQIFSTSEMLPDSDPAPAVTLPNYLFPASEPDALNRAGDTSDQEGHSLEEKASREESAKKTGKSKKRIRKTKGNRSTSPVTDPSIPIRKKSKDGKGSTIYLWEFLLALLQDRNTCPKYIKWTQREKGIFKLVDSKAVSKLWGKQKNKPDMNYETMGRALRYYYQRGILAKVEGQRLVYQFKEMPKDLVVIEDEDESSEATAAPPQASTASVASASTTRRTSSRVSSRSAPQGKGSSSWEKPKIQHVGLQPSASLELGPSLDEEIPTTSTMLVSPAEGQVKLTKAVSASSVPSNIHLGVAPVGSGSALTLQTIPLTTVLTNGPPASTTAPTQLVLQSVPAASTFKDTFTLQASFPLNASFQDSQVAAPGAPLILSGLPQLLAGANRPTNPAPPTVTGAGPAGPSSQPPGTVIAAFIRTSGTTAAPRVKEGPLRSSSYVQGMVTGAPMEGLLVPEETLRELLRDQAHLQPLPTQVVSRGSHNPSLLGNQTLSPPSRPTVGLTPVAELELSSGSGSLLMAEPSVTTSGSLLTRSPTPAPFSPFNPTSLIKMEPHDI
# Outline: as §1
# [6] = target: T3, ELK4 (Homo sapiens, UniProt P28324-2 1-405); conditions: protein: recombinant; tags: N-terminal GST; dsDNA, one strand shown
# T3 sequence: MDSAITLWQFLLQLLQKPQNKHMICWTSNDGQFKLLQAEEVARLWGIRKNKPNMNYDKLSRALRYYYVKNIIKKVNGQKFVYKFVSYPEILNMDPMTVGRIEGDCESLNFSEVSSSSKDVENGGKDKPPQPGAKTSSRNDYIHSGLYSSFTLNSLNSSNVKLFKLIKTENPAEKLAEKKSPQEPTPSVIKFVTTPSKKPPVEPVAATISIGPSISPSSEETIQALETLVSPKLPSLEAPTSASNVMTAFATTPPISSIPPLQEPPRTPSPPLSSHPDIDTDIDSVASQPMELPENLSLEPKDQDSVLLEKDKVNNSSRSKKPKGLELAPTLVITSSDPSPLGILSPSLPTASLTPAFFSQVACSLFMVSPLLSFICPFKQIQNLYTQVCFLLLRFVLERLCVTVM
# Outline: as §1
# [7] = target: T4, ETV2 (Homo sapiens, UniProt O00321 1-342); conditions: protein: recombinant; tags: N-terminal GST; dsDNA, one strand shown
# T4 sequence: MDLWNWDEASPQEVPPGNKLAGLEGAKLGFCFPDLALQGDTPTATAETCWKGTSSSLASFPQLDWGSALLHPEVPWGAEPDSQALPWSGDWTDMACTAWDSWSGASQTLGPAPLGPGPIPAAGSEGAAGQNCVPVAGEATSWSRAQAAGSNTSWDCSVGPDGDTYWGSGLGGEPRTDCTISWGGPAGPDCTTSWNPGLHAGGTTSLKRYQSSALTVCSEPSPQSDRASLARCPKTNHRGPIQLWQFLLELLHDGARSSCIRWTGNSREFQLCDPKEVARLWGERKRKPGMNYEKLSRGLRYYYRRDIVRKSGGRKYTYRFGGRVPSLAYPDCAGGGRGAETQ
# Outline: as §1
# [8] = target: T5, ELF3 (Homo sapiens, UniProt P78545 1-371); conditions: protein: recombinant; tags: N-terminal GST; dsDNA, one strand shown
# T5 sequence: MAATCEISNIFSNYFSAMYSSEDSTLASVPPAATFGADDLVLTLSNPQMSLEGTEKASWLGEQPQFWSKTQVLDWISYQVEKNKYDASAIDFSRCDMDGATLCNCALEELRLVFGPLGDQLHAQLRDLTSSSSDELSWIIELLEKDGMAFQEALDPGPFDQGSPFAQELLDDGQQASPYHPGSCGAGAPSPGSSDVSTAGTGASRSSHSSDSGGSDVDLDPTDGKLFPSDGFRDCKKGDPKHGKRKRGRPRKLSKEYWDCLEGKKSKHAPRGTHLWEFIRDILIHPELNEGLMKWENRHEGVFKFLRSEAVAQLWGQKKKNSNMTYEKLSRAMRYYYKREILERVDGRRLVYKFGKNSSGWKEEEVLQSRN
# Outline: as §1
# [9] = target: CRX (Homo sapiens, UniProt O43186 1-299); conditions: protein: recombinant; tags: N-terminal GST; dsDNA, one strand shown
# Chain of CRX (O43186 whole entry): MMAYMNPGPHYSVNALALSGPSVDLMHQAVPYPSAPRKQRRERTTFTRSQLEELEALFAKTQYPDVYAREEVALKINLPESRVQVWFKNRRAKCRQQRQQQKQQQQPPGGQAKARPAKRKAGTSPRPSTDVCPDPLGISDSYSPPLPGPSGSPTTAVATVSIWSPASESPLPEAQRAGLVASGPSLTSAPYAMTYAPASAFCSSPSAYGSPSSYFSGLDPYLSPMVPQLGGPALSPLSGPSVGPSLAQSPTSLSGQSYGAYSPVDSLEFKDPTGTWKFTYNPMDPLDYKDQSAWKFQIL
# Outline: as §1
# [10] = target: ETV1 (Homo sapiens, UniProt P50549 1-477); conditions: protein: recombinant; tags: N-terminal GST; dsDNA, one strand shown
# Chain of ETV1 (P50549 whole entry): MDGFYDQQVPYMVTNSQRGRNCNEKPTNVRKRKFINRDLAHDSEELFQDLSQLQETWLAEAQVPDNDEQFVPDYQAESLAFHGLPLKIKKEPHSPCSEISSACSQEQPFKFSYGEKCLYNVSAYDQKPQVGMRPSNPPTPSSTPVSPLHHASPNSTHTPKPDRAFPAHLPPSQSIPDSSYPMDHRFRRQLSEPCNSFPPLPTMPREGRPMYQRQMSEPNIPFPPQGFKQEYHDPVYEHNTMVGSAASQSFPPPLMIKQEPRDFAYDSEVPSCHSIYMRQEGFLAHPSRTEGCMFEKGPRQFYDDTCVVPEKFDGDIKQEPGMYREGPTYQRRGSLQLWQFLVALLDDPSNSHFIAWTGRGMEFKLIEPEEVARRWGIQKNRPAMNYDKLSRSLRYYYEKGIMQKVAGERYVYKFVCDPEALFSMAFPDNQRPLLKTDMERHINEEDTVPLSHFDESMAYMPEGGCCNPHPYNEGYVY
# Outline: as §1
# [11] = target: T6, ERF (Homo sapiens, UniProt P50548 1-548); conditions: protein: recombinant; tags: N-terminal GST; dsDNA, one strand shown
# T6 sequence: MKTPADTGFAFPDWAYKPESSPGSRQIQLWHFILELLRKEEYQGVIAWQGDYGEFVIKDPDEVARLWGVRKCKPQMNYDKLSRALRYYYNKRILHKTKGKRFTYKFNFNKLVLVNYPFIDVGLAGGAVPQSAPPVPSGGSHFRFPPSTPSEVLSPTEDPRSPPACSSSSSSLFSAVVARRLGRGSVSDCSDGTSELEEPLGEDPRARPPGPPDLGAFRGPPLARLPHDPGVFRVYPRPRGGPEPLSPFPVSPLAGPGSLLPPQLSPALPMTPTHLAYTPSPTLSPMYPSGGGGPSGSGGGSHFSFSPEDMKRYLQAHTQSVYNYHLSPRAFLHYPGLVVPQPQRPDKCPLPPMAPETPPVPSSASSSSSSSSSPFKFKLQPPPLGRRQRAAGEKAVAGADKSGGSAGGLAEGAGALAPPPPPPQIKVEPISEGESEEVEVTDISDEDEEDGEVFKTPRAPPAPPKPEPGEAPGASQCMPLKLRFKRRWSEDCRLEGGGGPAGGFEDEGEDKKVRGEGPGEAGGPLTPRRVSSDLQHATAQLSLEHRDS
# Outline: as §1
# [12] = target: T7, ETV3L (Homo sapiens, UniProt Q6ZN32 1-361); conditions: protein: recombinant; tags: N-terminal GST; dsDNA, one strand shown
# T7 sequence: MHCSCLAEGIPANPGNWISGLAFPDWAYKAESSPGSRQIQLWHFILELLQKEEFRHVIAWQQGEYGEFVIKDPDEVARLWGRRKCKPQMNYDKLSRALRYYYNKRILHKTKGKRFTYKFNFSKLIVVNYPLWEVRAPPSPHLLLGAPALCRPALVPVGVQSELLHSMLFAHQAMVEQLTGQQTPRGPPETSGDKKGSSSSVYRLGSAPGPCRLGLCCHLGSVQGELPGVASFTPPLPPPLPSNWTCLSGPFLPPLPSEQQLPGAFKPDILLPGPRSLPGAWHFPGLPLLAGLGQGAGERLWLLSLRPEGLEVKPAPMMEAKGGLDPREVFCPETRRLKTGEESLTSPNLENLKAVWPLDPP
# Outline: as §1
# [13] = target: T8, ETS2 (Homo sapiens, UniProt P15036 1-469); conditions: protein: recombinant; tags: N-terminal GST; dsDNA, one strand shown
# T8 sequence: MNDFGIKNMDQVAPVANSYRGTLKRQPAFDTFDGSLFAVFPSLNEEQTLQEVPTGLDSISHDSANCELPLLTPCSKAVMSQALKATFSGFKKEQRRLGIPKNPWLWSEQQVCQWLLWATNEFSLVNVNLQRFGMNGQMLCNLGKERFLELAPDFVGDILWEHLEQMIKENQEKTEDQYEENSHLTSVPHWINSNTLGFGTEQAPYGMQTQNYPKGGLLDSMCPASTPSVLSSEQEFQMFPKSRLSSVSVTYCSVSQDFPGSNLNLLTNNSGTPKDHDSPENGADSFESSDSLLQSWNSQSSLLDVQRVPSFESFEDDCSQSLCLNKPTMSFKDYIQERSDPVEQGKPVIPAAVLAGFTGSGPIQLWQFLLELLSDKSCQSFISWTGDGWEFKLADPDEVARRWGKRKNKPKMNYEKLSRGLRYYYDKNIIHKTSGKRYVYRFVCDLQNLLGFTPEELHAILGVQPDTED
# Outline: as §1
# [14] = target: T9, SPDEF (Homo sapiens, UniProt O95238 1-335); conditions: protein: recombinant; tags: N-terminal GST; dsDNA, one strand shown
# T9 sequence: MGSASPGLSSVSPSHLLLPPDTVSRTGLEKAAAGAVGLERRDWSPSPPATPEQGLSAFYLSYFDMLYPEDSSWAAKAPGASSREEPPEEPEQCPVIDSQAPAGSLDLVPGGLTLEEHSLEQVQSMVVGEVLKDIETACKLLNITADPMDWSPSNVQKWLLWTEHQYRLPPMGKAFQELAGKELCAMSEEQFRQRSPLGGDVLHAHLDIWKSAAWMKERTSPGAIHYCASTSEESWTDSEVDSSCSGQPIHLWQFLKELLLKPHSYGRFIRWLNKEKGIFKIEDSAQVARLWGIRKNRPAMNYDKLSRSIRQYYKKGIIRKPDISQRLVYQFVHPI
# Outline: as §1
# [15] = target: T10, ETV7 (Homo sapiens, UniProt Q9Y603 1-341); conditions: protein: recombinant; tags: N-terminal GST; dsDNA, one strand shown
# T10 sequence: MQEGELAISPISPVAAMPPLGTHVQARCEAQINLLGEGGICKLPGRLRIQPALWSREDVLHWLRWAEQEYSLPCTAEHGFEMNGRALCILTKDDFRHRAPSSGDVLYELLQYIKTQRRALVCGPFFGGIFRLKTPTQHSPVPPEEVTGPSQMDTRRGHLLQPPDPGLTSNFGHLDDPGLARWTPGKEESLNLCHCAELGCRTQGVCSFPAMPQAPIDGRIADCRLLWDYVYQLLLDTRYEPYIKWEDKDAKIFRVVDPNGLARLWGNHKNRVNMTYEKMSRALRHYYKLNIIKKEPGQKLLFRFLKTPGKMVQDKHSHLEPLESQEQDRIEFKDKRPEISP
# Outline: as §1
# [16] = target: T11, ELF5 (Homo sapiens, UniProt Q9UKW6-2 1-255); conditions: protein: recombinant; tags: N-terminal GST; dsDNA, one strand shown
# T11 sequence: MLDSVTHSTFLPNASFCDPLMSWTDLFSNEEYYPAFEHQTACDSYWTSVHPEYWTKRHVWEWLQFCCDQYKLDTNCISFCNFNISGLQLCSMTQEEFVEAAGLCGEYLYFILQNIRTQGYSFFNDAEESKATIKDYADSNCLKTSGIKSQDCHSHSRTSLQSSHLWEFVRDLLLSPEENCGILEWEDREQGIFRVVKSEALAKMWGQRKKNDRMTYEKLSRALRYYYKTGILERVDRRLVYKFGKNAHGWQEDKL
# Outline: as §1
# [17] = target: T12, ETV3 (Homo sapiens, UniProt P41162-2 1-143); conditions: protein: recombinant; tags: N-terminal GST; dsDNA, one strand shown
# T12 sequence: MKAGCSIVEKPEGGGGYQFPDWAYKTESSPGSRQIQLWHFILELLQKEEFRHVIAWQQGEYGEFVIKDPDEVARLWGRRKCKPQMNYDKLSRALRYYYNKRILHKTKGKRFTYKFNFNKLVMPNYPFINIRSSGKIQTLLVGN
# Outline: as §1
# [18] = target: ETV6 (Homo sapiens, UniProt P41212 1-452); conditions: protein: recombinant; tags: N-terminal GST; dsDNA, one strand shown
# Chain of ETV6 (P41212 whole entry): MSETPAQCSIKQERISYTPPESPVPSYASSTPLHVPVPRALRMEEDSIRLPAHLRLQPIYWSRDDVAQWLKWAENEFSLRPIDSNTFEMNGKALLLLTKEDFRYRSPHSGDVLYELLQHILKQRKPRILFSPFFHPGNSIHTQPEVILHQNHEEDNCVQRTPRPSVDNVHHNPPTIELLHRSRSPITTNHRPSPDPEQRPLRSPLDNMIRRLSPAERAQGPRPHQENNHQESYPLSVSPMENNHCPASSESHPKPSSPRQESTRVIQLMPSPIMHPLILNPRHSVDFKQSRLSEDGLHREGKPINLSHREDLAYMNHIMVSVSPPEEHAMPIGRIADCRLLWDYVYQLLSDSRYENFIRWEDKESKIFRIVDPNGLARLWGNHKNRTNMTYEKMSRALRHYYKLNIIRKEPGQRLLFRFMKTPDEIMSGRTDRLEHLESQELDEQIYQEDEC
# Outline: as §1
sequence,measurement,setting,value
AACTTT,binding signal,[1],"1.18 fold enrichment (6-mer frequency, TF over GST control)"
same,binding signal,[2],"1.19 fold enrichment (6-mer frequency, TF over GST control)"
same,binding signal,[3],"1.68 fold enrichment (6-mer frequency, TF over GST control)"
same,binding signal,[4],"1.45 fold enrichment (6-mer frequency, TF over GST control)"
same,binding signal,[5],"1.19 fold enrichment (6-mer frequency, TF over GST control)"
same,binding signal,[6],"1.32 fold enrichment (6-mer frequency, TF over GST control)"
same,binding signal,[7],"1.3 fold enrichment (6-mer frequency, TF over GST control)"
same,binding signal,[8],"1.33 fold enrichment (6-mer frequency, TF over GST control)"
same,binding signal,[9],"1.27 fold enrichment (6-mer frequency, TF over GST control)"
same,binding signal,[10],"1.23 fold enrichment (6-mer frequency, TF over GST control)"
same,binding signal,[11],"1.27 fold enrichment (6-mer frequency, TF over GST control)"
same,binding signal,[12],"1.26 fold enrichment (6-mer frequency, TF over GST control)"
same,binding signal,[13],"1.2 fold enrichment (6-mer frequency, TF over GST control)"
same,binding signal,[14],"1.17 fold enrichment (6-mer frequency, TF over GST control)"
same,binding signal,[15],"1.2 fold enrichment (6-mer frequency, TF over GST control)"
same,binding signal,[16],"1.3 fold enrichment (6-mer frequency, TF over GST control)"
same,binding signal,[17],"1.4 fold enrichment (6-mer frequency, TF over GST control)"
same,binding signal,[18],"1.22 fold enrichment (6-mer frequency, TF over GST control)"
